Tau ThT inhib: qHTS for Inhibitors of Tau Fibril Formation, Thioflavin T Binding; Potency, µM (titrated, usually from 57.4 µM), inactives show top-dose activity, negative = inhibition, usual class: inhibitors; Microtubule-associated protein tau (Homo sapiens), P10636; recombinant tau K18 P301L, heparin-induced fibrillization, ThT fluorescence; AID 1460, 2008; 2.1% of 270,000 active; further: nearly all actives have a fitted effect of over 55% in size
Target sequence (P10636 561-689 P618L limits assumed): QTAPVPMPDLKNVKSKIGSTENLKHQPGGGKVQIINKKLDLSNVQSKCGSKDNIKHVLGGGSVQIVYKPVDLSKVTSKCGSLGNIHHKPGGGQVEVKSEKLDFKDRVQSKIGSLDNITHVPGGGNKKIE
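K18 P301L tau (15 uM + 0.24 uM Alexa 594-tagged), heparin 20 uM, NaOAc pH 7, 6 h 37 C; ThT 30 uM, 1 h RT, ex 450/em 510 nm.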
TR SRC2 fluor cs: Total Fluorescence Counterscreen for Inhibitors of the Interaction of Thyroid Hormone Receptor and Steroid Receptor Coregulator 2 | TRb/SRC2 Texas Red total fluorescence interference | Potency, µM (titrated, usually from 106 µM), inactives show top-dose fluorescence change, negative = quenching | 0.29% of 280,000 active | AID 1479, 2009; active means well fitted curve in either direction with a large enough effect; inconclusive means small, poorly fitted or top-dose-only effect
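Flags fluorescent or light-absorbing compounds by total fluorescence, S + 2P, at 555 nm excitation and 632 nm emission. Mixture: 20 nM Texas Red SRC2 peptide, 0.6 uM human TRb LBD, 1 uM T3, 5% DMSO; compound exposure 5 h at ambient temperature.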
Tau fibril FP: qHTS for Inhibitors of Tau Fibril Formation, Fluorescence Polarization. 0.39% of 280,000 active. Microtubule-associated protein tau (Homo sapiens), P10636. Potency, µM (series often up to 57.7 µM), for inactives: at the top dose activity, negative = inhibition, hits mostly inhibitors. K18 P301L tau heparin fibrillization, Alexa594 FP, 6 h; further: nearly all actives have a fitted effect of over 55% in size
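K18 P301L tau (15 uM unlabeled/0.24 uM Alexa 594-labeled, final) + compound + heparin 20 uM final; 100 mM NaOAc pH 7; 6 hr 37 C; ThT 30 uM final added, 1 hr RT; FP ex 555/em 632 nm.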
Tau fluor cs: Counterscreen qHTS for Inhibitors of Tau Fibril Formation, Fluorescence Polarization; tau K18 P301L Alexa594 fluorescence, heparin fibrillization; Potency, µM (top dose mostly 57.7 µM), for the others: top-dose activity change, negative = decrease; 0.93% of 280,000 active; AID 1463, 2008; further: nearly all actives have a fitted effect of over 55% in size
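Human tau K18 P301L (15 uM unlabeled, 0.24 uM Alexa 594-labeled) in 100 mM sodium acetate pH 7 with 20 uM heparin, 6 hr at 37 C. ThT 30 uM added, 1 hr ambient; Alexa 594 FP and total fluorescence read at 555/632 nm.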
TRb-SRC2 inh: qHTS for Inhibitors of the Interaction of Thyroid Hormone Receptor and Steroid Receptor Coregulator 2. 0.065% of 280,000 active. Thyroid hormone receptor beta (Homo sapiens), P10828. Potency, µM (doses to about 106 µM), for inactives: at the highest dose activity change, negative = inhibition, actives largely listed as inhibitors. TRbeta-SRC2 peptide binding, fluorescence polarization; receptor liganded with 1 µM T3. AID 1469, 2008;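 further: plate controls were bound peptide for no effect and peptide without receptor for full effect; nearly all actives have a fitted effect of over 50% in size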
Target sequence (P10828 whole entry, looked up): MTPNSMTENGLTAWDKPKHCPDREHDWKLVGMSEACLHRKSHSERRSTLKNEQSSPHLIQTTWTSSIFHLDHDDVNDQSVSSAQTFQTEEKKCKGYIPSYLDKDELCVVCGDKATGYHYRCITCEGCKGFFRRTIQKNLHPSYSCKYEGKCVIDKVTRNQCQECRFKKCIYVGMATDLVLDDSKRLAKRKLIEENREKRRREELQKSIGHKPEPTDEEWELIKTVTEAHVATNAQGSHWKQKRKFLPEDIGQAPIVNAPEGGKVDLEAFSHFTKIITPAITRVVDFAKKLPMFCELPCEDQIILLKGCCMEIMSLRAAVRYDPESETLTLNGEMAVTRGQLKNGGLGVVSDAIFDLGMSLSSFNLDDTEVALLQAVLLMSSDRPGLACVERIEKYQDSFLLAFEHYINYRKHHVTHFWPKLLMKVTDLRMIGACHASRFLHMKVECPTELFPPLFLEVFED
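Human TRb LBD (0.6 uM) plus Texas Red-labeled SRC2 peptide (20 nM), 1uM T3, 5% DMSO, 5 hr at ambient temperature. Decreased polarization (555/632 nm) flags inhibition; data normalized to free and bound peptide controls.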
An asterisk follows results filed as active; [ ] = dose if it differs, or a comment. In the library only some 3.1% were active in any assay of this set; here they are far more common. Unless noted, the call rests on the fitted dose curve; in most records, active means well fitted curve in the direction sought with a large enough effect; inconclusive means small, poorly fitted or top-dose-only effect, or another doubt; inactive means no such curve, though single readings can be large; an effect the other way counts as inactive or inconclusive. Unless noted, on the % scale 0 is the no-effect control and ±100 the full control effect; potency means the concentration at half of the fitted maximal effect.

Results for O=c1[nH]c(=S)[nH]c(O)c1N=Nc1ccc(S(=O)(=O)N2CCOCC2)cc1 ?
Tau ThT inhib: inconclusive; TR SRC2 fluor cs: -7.5%; Tau fibril FP: -6.9%; Tau fluor cs: -7.4%; TRb-SRC2 inh: -11.6%

Results for O=S1(=O)N(CCN2CC=C(c3c[nH]c4cc(F)ccc34)CC2)c2cccc3c2N1CCC3 ?
Tau ThT inhib: inconclusive; TR SRC2 fluor cs: inconclusive; Tau fibril FP: 11.6%; Tau fluor cs: 8.91µM*[quencher]; TRb-SRC2 inh: 2.7%

How did COP(=O)(OC)OC(Br)C(Cl)(Cl)Br (centres undefined) do in these assays?
TR SRC2 fluor cs: -10.3%[201 µM]; TRb-SRC2 inh: -4.5%[201 µM]

How did O=c1cc(-c2ccc(O)c(O)c2)oc2cc(O)cc(O)c12 do in these assays?
Tau ThT inhib: 12.6µM*; TR SRC2 fluor cs: inconclusive; Tau fibril FP: 7.2%; Tau fluor cs: inconclusive; TRb-SRC2 inh: 15.4%

How did CC(=O)OC1C[C@@]2(C)C(c3ccoc3)C[C@H]3O[C@@]32[C@@]2(C)C(=O)C(O)=C3C(C)(C)C(=O)C=C[C@]3(C)C12 (some centres undefined) do in these assays?
Tau ThT inhib: 8.91µM*; TR SRC2 fluor cs: 0.2%; Tau fibril FP: inconclusive; Tau fluor cs: -17.0%; TRb-SRC2 inh: -4.4%

How did NS(=O)(=O)c1ccc(N=Nc2c(O)[nH]c(=S)[nH]c2=O)cc1 do in these assays?
Tau ThT inhib: 5.62µM*; TR SRC2 fluor cs: -24.2%; Tau fibril FP: -4.2%; Tau fluor cs: -13.2%; TRb-SRC2 inh: -0.8%

Results for CCSCc1ccccc1OC(=O)NC ?
TR SRC2 fluor cs: -1.6%[201 µM]; TRb-SRC2 inh: -3.4%[201 µM]

How did Nc1c(C(=O)Nc2ccc(F)c(Cl)c2)sc2nc3c(cc12)N1CCC3CC1 do in these assays?
Tau ThT inhib: inconclusive; TR SRC2 fluor cs: 1.9%; Tau fibril FP: 17.4%; Tau fluor cs: inconclusive; TRb-SRC2 inh: 0.7%

How did Cn1c(NN=O)nc2ccccc21 do in these assays?
Tau ThT inhib: 17.8µM*; TR SRC2 fluor cs: 1.0%; Tau fibril FP: -9.1%; Tau fluor cs: inconclusive; TRb-SRC2 inh: 2.6%

Results for CCC[CH2][Sn]([Cl])([CH2]CCC)[CH2]CCC ?
TR SRC2 fluor cs: 1.4%[201 µM]; TRb-SRC2 inh: 8.2%[201 µM]

What do the screens show for `COc1cc2c(cc1O)-c1c(O)c(OC)cc3c1[C@H](C2)N(C)CC3`?
Tau ThT inhib: 28.2µM*; TR SRC2 fluor cs: -4.4%; Tau fibril FP: inconclusive; Tau fluor cs: inconclusive; TRb-SRC2 inh: -5.9%

How did Clc1ccc(C2(Cn3cncn3)CC(Br)CO2)c(Cl)c1 (centres undefined) do in these assays?
TR SRC2 fluor cs: 0.2%[201 µM]; TRb-SRC2 inh: 3.2%[201 µM]

What do the screens show for `COc1cc(/C=N/NP(=S)(c2ccccc2)c2ccccc2)ccc1O`?
Tau ThT inhib: inconclusive; TR SRC2 fluor cs: 0.0%; Tau fibril FP: 11.3%; Tau fluor cs: 14.1µM*[quencher]; TRb-SRC2 inh: 3.7%

Results for CC1=NN(c2ccccc2)C(=O)C1/C=C1/C(=O)NC(=O)N(c2cccc(C)c2)C1=O (centres undefined) ?
Tau ThT inhib: inconclusive; TR SRC2 fluor cs: 1.6%; Tau fibril FP: -2.2%; Tau fluor cs: -19.6%; TRb-SRC2 inh: -10.3%

How did Cc1nonc1OCCNc1ccc([N+](=O)[O-])c2cccnc12 do in these assays?
Tau ThT inhib: 7.08µM*; TR SRC2 fluor cs: -1.6%; Tau fibril FP: -10.6%; Tau fluor cs: inconclusive; TRb-SRC2 inh: -1.2%

How did O=C1NC(=O)C(=O)C(=O)N1 do in these assays?
Tau ThT inhib: 2.51µM*; TR SRC2 fluor cs: -13.0%; Tau fibril FP: 2.82µM*; Tau fluor cs: -24.9%; TRb-SRC2 inh: -28.7%

Results for CCOc1ccccc1N=C1SCCCN1C ?
Tau ThT inhib: 5.1%; TR SRC2 fluor cs: -2.8%; Tau fibril FP: -4.5%; Tau fluor cs: 3.2%; TRb-SRC2 inh: 2.7%

Results for Oc1ccc(/C=N/NP(=S)(c2ccccc2)c2ccccc2)cc1 ?
Tau ThT inhib: inconclusive; TR SRC2 fluor cs: -1.2%; Tau fibril FP: inconclusive; Tau fluor cs: 12.6µM*[quencher]; TRb-SRC2 inh: -22.8%

Results for O=c1[nH]c(=S)[nH]c(O)c1N=Nc1ccc(OC(F)F)cc1 ?
Tau ThT inhib: 3.98µM*; TR SRC2 fluor cs: -4.0%; Tau fibril FP: 6.4%; Tau fluor cs: -4.0%; TRb-SRC2 inh: 3.9%

How did C=C(C)C(=O)OCC(CC)CCCC (centres undefined) do in these assays?
TR SRC2 fluor cs: -5.6%[201 µM]; TRb-SRC2 inh: -0.1%[201 µM]

Results for Brc1ccccc1 ?
Tau ThT inhib: -0.9%; TR SRC2 fluor cs: 2.8%[201 µM]; Tau fibril FP: 3.9%; Tau fluor cs: 2.2%; TRb-SRC2 inh: 7.4%[201 µM]
